Records with an inconclusive call do not appear. Activity calls are given as the source filed them.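 The calls were made as follows, unless noted: active = normalized viability below 100% at a tested concentration; inactive = the rest.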

A short description of experiment [1]: growth inhibition of DIPG glioma cells, dose response, cell-based, SU-DIPG-XVII, MIPE5.0, CellTiter-Glo, qHTS (AID 1347060; cut-off not given, nearly all actives have AC50 up to about 26 µM;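 as to AC50: cells exposed to compound for 48 hours before viability readout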). To be noted: SU-DIPG-XVII viability, CellTiter-Glo ATP luminescence. On the technique in general: In ATP-based viability assays light output follows the ATP content of the culture.
The nature of experiment [2]: growth inhibition of DIPG glioma cells, dose response, cell-based, JHH-DIPG-1, MIPE4.0, CellTiter-Glo, qHTS (AID 1347062; cut-off not given, nearly all actives have AC50 up to about 27 µM;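 as to AC50: cells exposed to compound for two days before readout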). To be noted: JHH-DIPG-1 viability, CellTiter-Glo ATP luminescence.
Experiment [3] in a line: growth inhibition of DIPG glioma cells, dose response, cell-based, SU-DIPG-IV, MIPE4.0, CellTiter-Glo, qHTS (AID 1347063; cut-off not given, nearly all actives have AC50 up to about 30 µM;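 also: compound exposure lasted 48 hours before the viability readout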). To be noted: SU-DIPG-IV viability, CellTiter-Glo ATP luminescence.
The nature of experiment [4]: viability loss in pontine glioma line – cell-based, SU-DIPG-XXV, MIPE5.0, CellTiter-Glo, qHTS, dose response (AID 1347065; cut-off not given, nearly all actives have AC50 up to about 26 µM;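 also: cells exposed to compound for 48 hours before ATP readout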). The settings on record: CellTiter-Glo ATP luminescence.
Experiment [5] can be described thus: SU-DIPG-VI glioma cell viability, MIPE4.0 library, CellTiter-Glo luminescence, qHTS (AID 1347066; cut-off not given, nearly all actives have AC50 up to about 30 µM;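 also: cells exposed to compound for 48 hours before readout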). The settings on record: CellTiter-Glo ATP luminescence.
Experiment [6] is described as follows: JHH-DIPG-1 glioma cell viability, MIPE5.0 library, CellTiter-Glo luminescence, qHTS (AID 1347067; cut-off not given, nearly all actives have AC50 up to about 26 µM;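 also: cells exposed to compound for 48 hours before readout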). To be noted: JHH-DIPG-1 glioma viability, CellTiter-Glo ATP luminescence.
The nature of experiment [7]: sensitizers of A549 cells to miR-34 induction, primary screen, imaging, A549 dox-inducible miR-34, nuclei and caspase counts (AID 1347080;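 active = compounds whose cell count with miR-34 switched on is under 0.7 times the count with it off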). To be noted: A549 miR-34 inducible, Hoechst nuclei count, 48 h.
A short description of experiment [8]: modifiers of HSF1 nuclear foci, imaging, Selleck Cancer Library (AID 1347162; in the data active = plate-normalised HSF1 focus index below about 0.46). The settings on record: human cells, at 10 µM; SSMD: measured here: HSF1 foci SSMD mean; cell count: measured here: cell number; plate-normalised HSF1 focus index: stronger effect = lower value.
Experiment [9] is described as follows: survival rescue of mitochondrial mutant cells in low glucose, primary screen, MELAS cybrids, Rieske KO mouse fibroblasts, CellTiter-Glo (AID 1508586;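 active = mean z-score across replicates of 1.96 or higher in either the MELAS or the Rieske mutant cell line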;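 also: z relative to plate mean and SD of compound and empty wells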).
Experiment [10] in a line: ovarian cancer cell viability with rucaparib, profiling panel, oncology-focused library, rucaparib conditional (AID 1508598). To be noted: patient-derived ovarian cancer cells, CellTiter-Glo viability, 144 h, stronger effect = lower value.
Experiment [11] can be described thus: SU-DIPG-XXV glioma cell viability, MIPE5.0 library, qHTS (AID 1347068; cut-off not given, nearly all actives have IC50 up to about 30 µM;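 as to IC50: cells exposed to compound for 48 hours before viability readout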).
The mark [12] stands for this setting: stronger effect = lower value, cell number ratio, induced over uninduced.
Setting [13] is: measured here: relative caspase fold change +Dox/-Dox.
Setting [14] is: measured here: total cells with miR-34 induction, stronger effect = lower value.
Setting [15] is: measured here: total cells without miR-34 induction.
Where [16] appears, read: MELAS cybrid survival, CellTiter-Glo 48 h, stronger effect = higher value.
[17] abbreviates: Rieske KO mouse fibroblast survival, CellTiter-Glo 72 h.

As for `Cn1cncc1[C@@](N)(c1ccc(Cl)cc1)c1ccc2c(c1)c(-c1cccc(Cl)c1)cc(=O)n2C`, the concentration at half-maximal activity (AC50) (usually the midpoint of the concentration-response curve, whichever way the signal moves) was 33.2 µM (active) in experiment [1]; 23.5 µM (active) in experiment [2]; 8.33 µM (active) in experiment [3]; 16.6 µM (active) in experiment [4]; 18.7 µM (active) in [5]; 18.6 µM (active) in experiment [6]. For the same molecule, the fold change in [7] (setting [12]) was 1.1 (inactive); in experiment [7] (setting [13]), 0.725. In addition, the values for the cell count in [7] (setting [14]), in experiment [7] (setting [15]) and in experiment [8] were 5030, 4560 and 4640, respectively. The molecule further gave an SSMD in experiment [8] of -8.89. The plate-normalised HSF1 focus index in experiment [8] was 0.564 (inactive). Also, the z-score in experiment [9] (setting [16]) was -0.557 (inactive); in [9] (setting [17]) it was -0.393. The viability (commonly a read-out of living cells in per cent, often relative to untreated cells) in [10] (at 0.000305 µM, OCI-C5x cells, with rucaparib 10 µM, 100% = cells with rucaparib alone) is 113% (inactive); in [10] (at 0.000305 µM, OCI-C5x cells, without rucaparib) it was 115% (inactive); in [10] (at 0.000305 µM, OCI-P5x cells, with rucaparib 20 µM, 100% = cells with rucaparib alone) it was 102% (inactive); in experiment [10] (at 0.000305 µM, OCI-P5x cells, without rucaparib), 113% (inactive); in [10] (at 0.00122 µM, OCI-C5x cells, with rucaparib 10 µM, 100% = cells with rucaparib alone), 118% (inactive); in [10] (at 0.00122 µM, OCI-C5x cells, without rucaparib) it was 111% (inactive). Also, the viability in [10] (at 0.00122 µM, OCI-P5x cells, with rucaparib 20 µM, 100% = cells with rucaparib alone) was 103% (inactive); in [10] (at 0.00122 µM, OCI-P5x cells, without rucaparib), 109% (inactive); in [10] (at 0.00488 µM, OCI-C5x cells, with rucaparib 10 µM, 100% = cells with rucaparib alone), 115% (inactive); in [10] (at 0.00488 µM, OCI-C5x cells, without rucaparib), 122% (inactive); in experiment [10] (at 0.00488 µM, OCI-P5x cells, with rucaparib 20 µM, 100% = cells with rucaparib alone), 107% (inactive); in experiment [10] (at 0.00488 µM, OCI-P5x cells, without rucaparib) it was 107% (inactive). Moreover, the viability in experiment [10] (at 0.0195 µM, OCI-C5x cells, with rucaparib 10 µM, 100% = cells with rucaparib alone) is 114% (inactive); in experiment [10] (at 0.0195 µM, OCI-C5x cells, without rucaparib), 123% (inactive); in experiment [10] (at 0.0195 µM, OCI-P5x cells, with rucaparib 20 µM, 100% = cells with rucaparib alone) it was 98.9% (active); in experiment [10] (at 0.0195 µM, OCI-P5x cells, without rucaparib), 85.9% (active); in [10] (at 0.0781 µM, OCI-C5x cells, with rucaparib 10 µM, 100% = cells with rucaparib alone), 111% (inactive); in [10] (at 0.0781 µM, OCI-C5x cells, without rucaparib) it was 121% (inactive). Also, the viability in experiment [10] (at 0.0781 µM, OCI-P5x cells, with rucaparib 20 µM, 100% = cells with rucaparib alone) was 92.4% (active); in [10] (at 0.0781 µM, OCI-P5x cells, without rucaparib), 67.4% (active); in experiment [10] (at 0.313 µM, OCI-C5x cells, with rucaparib 10 µM, 100% = cells with rucaparib alone), 113% (inactive); in experiment [10] (at 0.313 µM, OCI-C5x cells, without rucaparib), 99.3% (active); in experiment [10] (at 0.313 µM, OCI-P5x cells, with rucaparib 20 µM, 100% = cells with rucaparib alone), 74.4% (active); in experiment [10] (at 0.313 µM, OCI-P5x cells, without rucaparib), 66.7% (active). Moreover, the viability was 101% (inactive) in experiment [10] (at 1.25 µM, OCI-C5x cells, with rucaparib 10 µM, 100% = cells with rucaparib alone); 104% (inactive) in experiment [10] (at 1.25 µM, OCI-C5x cells, without rucaparib); 23.5% (active) in experiment [10] (at 1.25 µM, OCI-P5x cells, with rucaparib 20 µM, 100% = cells with rucaparib alone); 28.3% (active) in experiment [10] (at 1.25 µM, OCI-P5x cells, without rucaparib); 1.75% (active) in experiment [10] (at 5 µM, OCI-C5x cells, with rucaparib 10 µM, 100% = cells with rucaparib alone); 5.47% (active) in experiment [10] (at 5 µM, OCI-C5x cells, without rucaparib). Further, the viability is 0.988% (active) in experiment [10] (at 5 µM, OCI-P5x cells, with rucaparib 20 µM, 100% = cells with rucaparib alone) and 1.42% (active) in [10] (at 5 µM, OCI-P5x cells, without rucaparib).
As for `Cc1ccc(S(=O)(=O)OCC(=O)Nc2ccc(C(=O)O)c(O)c2)cc1`, the call in [1], in experiment [2], in experiment [3], in [4], in experiment [5] and in experiment [6] was inactive. For the same molecule, the call in experiment [11] was inactive. The fold change is 0.894 (inactive) in experiment [7] (setting [12]) and 0.798 in experiment [7] (setting [13]). In addition, the cell count in [7] (setting [14]) was 6690; in [7] (setting [15]) it was 7480. Besides, the z-score in experiment [9] (setting [16]) was -0.344 (inactive); in [9] (setting [17]) it was 0.295.
Turning to `CCc1ccc(C(=O)Nc2cc(CN3CCN(C)CC3)cc(C(F)(F)F)c2)cc1C#Cc1cnc2ccnn2c1`, the AC50 was 14.8 µM (active) in experiment [1]; 10.5 µM (active) in [2]; 7.43 µM (active) in [3]; 11.8 µM (active) in [4]; 16.6 µM (active) in experiment [5]; 13.2 µM (active) in experiment [6]. In addition, in [11], the IC50 (usually the midpoint of a concentration-inhibition curve) was 14.8 µM (active).

The values above are taken from PubChem BioAssay.
